Most compounds without a hit are left out; they make up all but 6% or so of the library.
D3 ag = agonists of human D3 dopamine receptor. AID 652048. P35462. D3R DiscoveRx beta-arrestin cells, luminescence, 90 min. max activation, %. 410,000 compounds, 0.58% hits; in the data active = max activation above about 30%; also: 0% is about no effect
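Agonist-mode cell screen: cells plated at 1500/well and incubated overnight at 37 °C, then exposed to library compounds for 90 min at 37 °C. Detection reagent was added for 30–60 min at room temperature, and luminescence was read.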
D1 agonist = activates the human D1 dopamine receptor. P21728. HEK293 T-REx D1 cells, calcium flux, agonist mode. activation, % at 2 µM. 360,000 compounds, 1% hits; in the data active = activation above about 30%; also: 0% is about no effect
Target sequence (P21728 whole entry, looked up): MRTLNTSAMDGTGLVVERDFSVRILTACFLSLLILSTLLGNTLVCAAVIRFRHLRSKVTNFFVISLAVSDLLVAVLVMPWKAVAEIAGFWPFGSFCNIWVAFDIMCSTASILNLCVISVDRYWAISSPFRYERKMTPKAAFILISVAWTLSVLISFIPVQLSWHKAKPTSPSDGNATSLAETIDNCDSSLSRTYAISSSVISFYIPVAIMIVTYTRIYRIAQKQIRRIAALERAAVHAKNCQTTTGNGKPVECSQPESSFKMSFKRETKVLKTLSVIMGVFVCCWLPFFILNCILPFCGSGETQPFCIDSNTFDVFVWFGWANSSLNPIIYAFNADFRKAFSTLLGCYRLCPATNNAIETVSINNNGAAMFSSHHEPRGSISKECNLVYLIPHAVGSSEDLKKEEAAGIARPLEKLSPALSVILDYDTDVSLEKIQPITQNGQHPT
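Inducible HEK293 T-REx D1 cells, force-coupled to calcium signalling, were plated at 4000 cells/well with tetracycline and held overnight at 30 C. After no-wash calcium dye loading, compound-evoked calcium rise over 180 s flagged agonists.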
D1 PAM = potentiators of human D1 dopamine receptor; P21728; HEK293 TREx D1 cells, calcium flux, dopamine EC20 potentiation; potentiation, % at 10 µM; 360,000 compounds, 0.036% hits; in the data active = potentiation above about 30%; also: 0% is about no effect
D1 antagonist = antagonists of human D1 dopamine receptor; HEK293 TREx D1 cells, calcium flux, dopamine EC80; active compounds read low; 360,000 compounds, 3.2% hits; activity change, negative = inhibition, % at 10 µM; P21728; in the data active = activity change below about -30%; also: % is scaled to controls: 0 for no effect and ±100 for the full control effect
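After overnight tetracycline induction at 30 C, force-coupled D1 HEK293 cells took up a no-wash calcium dye at room temperature. Compounds were added and monitored 180 s, and the response to EC80 dopamine was then recorded.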
DRD3 antagonist = antagonists of human D3 dopamine receptor | 360,000 compounds, 2.5% hits | D3R cells, DiscoveRx beta-arrestin luminescence, antagonist mode; active compounds read low | AID 652054 | max response, negative = inhibition, % | P35462; in the data active = max response below about -50%; inconclusive = no clear call, values can overlap the other calls; also: % is scaled to controls: 0 for no effect and ±100 for the full control effect
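Cells expressing the human receptor were seeded at 1500 cells/well, incubated overnight at 37 degrees C in 5% CO2, then exposed to library compounds with dopamine controls for 90 minutes at 37 degrees C before luminescent detection.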
* = called active by the depositor; ? = inconclusive; / = no result given; ! = not active in a repeat.

SMILES | D3 ag | D1 agonist | D1 PAM | D1 antagonist | DRD3 antagonist
CN(C)CCCN1c2ccccc2CCc2ccccc21 | -18 | 17 | -5 | -41* | 0
Cc1cccc(C)c1OCCn1c(C2CC(=O)N(Cc3ccc(F)cc3)C2)nc2ccccc21 (centres undefined) | -8 | 5 | -3 | 3 | /
C[C@H]1NCc2cc(-c3ccc4c(=O)c(C(=O)O)cn(C5CC5)c4c3OC(F)F)ccc21 | 5 | / | / | / | /
Cn1c2cc(C=O)sc2c2cnn(Cc3ccccc3F)c(=O)c21 | / | 0 | 1 | 10 | /
COc1ccc2c(c1)NC(c1ccc(Cl)cc1)=NC(c1cccs1)=N2 | -16 | 1 | 0 | 0 | /
CCC(C(=O)Nc1ccc(C(C)=O)cc1)n1c(C)c2cnn(-c3ccccc3)c(=O)c2c1C (centres undefined) | -21 | 51* | -2 | -4 | /
C=CCNCCCCOc1ccc(C)cc1[N+](=O)[O-] | 1 | 3 | -4 | 28 | -82*
CC(C)Cn1c(N)c(C(=O)COC(=O)c2cc(C(F)(F)F)nc3ccccc23)c(=O)n(C)c1=O | 34* | -1 | -6 | -18 | 95
Cc1ccc(NCc2nnc(SCCN3CCCCC3)n2CC2CCCO2)c(C)c1 (centres undefined) | 2 | 2 | -7 | 9 | -54*
O=C1c2[nH]nc(-c3ccccc3O)c2C(c2cccc(OCc3ccccc3)c2)N1CCCO (centres undefined) | -1 | 0 | 6 | 28 | /
COc1cc(/C=c2\sc3n(c2=O)CCCN=3)ccc1O | -7 | 3 | -6 | 1 | -8
Cn1c(SCc2ccccc2Cl)nc(=O)c2c1NC(=O)CC2c1cc(F)ccc1F (centres undefined) | 3 | -1 | 0 | -12 | /
CN(Cc1ccc(Cl)cc1)C(C(=O)NC1CCCCC1)c1cc2ccccc2o1 (centres undefined) | -6 | / | / | / | -3
COc1ccc(-c2csc(NCc3ccco3)n2)cc1C | -7 | -1 | -3 | -14 | 0
O=C(O/N=C\c1ccc(N2CCCCC2)c([N+](=O)[O-])c1)c1ccc(Cl)cc1Cl | 3 | 4 | 4 | -13 | -3
CC(C)c1cc(CNC(=O)c2ccc(OC3CCN(Cc4ccccn4)CC3)cc2)on1 | -8 | 13 | -7 | -53* | 8
CCC(Oc1ccccc1)C(=O)Nc1ccccc1OCc1cc(=O)n2ccccc2n1 (centres undefined) | 7 | -1 | -2 | -8 | /
Cc1cccc(CN2C(=O)N/C(=C/c3cc(C)n(-c4ccccn4)c3C)C2=O)c1 | 0 | 3 | 2 | -3 | ?
CC1=C(C(=O)Nc2ccc(Cl)cc2)C(CC(C)C)n2nc(SCc3ccccc3C)nc2N1 (centres undefined) | 2 | 2 | -2 | -3 | /
CCN1CCc2c(sc3c2c(NCc2ccco2)nc2nnnn23)C1 | 2 | 2 | 4 | -3 | -65*
CC1(C)[C@@H](O)CC[C@]2(C)C3C(O)C=C4[C@H]5C[C@@](C)(CO)CC[C@]5(C)CC[C@]4(C)[C@]3(C)CC[C@@H]12 (some centres undefined) | 65* | 2 | 5 | 26 | 53
Cc1csc(NC(=O)c2cccnc2)n1 | 4 | -2 | -8 | -36* | 9
Cc1ccc(CN2CC(N3CCN(C)CC3)CS2(=O)=O)cc1 (centres undefined) | -3 | / | / | / | -68*
Nc1c(N2CCCC2)c2ccccc2oc1=O | 44* | 1 | 1 | 4 | 11
COc1ccc(C(=O)N/C(N)=N/c2nc3ccccc3o2)cc1 | 3 | 3 | 1 | -5 | 0
SMILES | D3 ag | D1 agonist | D1 PAM | D1 antagonist | DRD3 antagonist
OCCN1CCN(C2Cc3cc(Cl)ccc3Sc3ccc(Cl)cc32)CC1 (centres undefined) (tested in a mixture with another compound) | 6 | 12 | -28 | -86* | -72*
COc1cccc(-c2nc(NCc3ccccc3)c3ccccc3n2)c1O | 6 | 6 | -8 | 5 | 12
COc1ccc(/C=N/NC(=O)C[n+]2ccccc2)c(OC)c1OC | -12 | 1 | 1 | -3 | -51*
COc1ccc(-n2c(SCC(=O)Nc3nnc(C)s3)nc3c([nH]c4ccccc43)c2=O)cc1 | 5 | 1 | -7 | 12 | /
O=C(Nc1ccc(N2CCCCC2)c(Cl)c1)c1ncn[nH]1 | -4 | 39* | 1 | 1 | -4
CCOc1ccc(-n2c(=O)c3c(C)c(C(=O)N(C)C)sc3n(CC(=O)Nc3c(C)cc(C)cc3C)c2=O)cc1 | -9 | 0 | 1 | -5 | /
Cc1ccc(C(=O)NCC(c2ccco2)S(=O)(=O)c2ccccc2)cc1C (centres undefined) | 14 | 4 | 6 | 19 | /
Cc1ccn2c(NCc3ccccc3)c(-c3cccc(SC4CCCCC4)c3)nc2c1 | 41*! | / | / | / | 103
N#Cc1cc(C(=O)c2cc(F)ccc2O)cn(-c2nccs2)c1=O | -8 | 306* | -7 | 7 | 0
OC(CN1CCN(Cc2ccccc2)CC1)c1ccc(F)cc1 (centres undefined) | -45 | 5 | -8 | -27 | -18
CC(C)c1ccc(S(=O)(=O)N2CCN(C(=O)c3cccc(F)c3)CC2)cc1 | 6 | 0 | -2 | -68* | 0
Cc1ccc(NC(=O)C2CCN(c3nc4ccccc4[nH]3)CC2)c(C)c1 | 1 | -1 | -2 | -6 | /
CCCC/C(=N\NC(=O)c1ccc(Br)o1)c1ccccc1 | 7 | 1 | -4 | -66* | 8
Cn1c(-c2c(N)n(-c3ccccc3)c3nc4ccccc4nc23)nc2ccccc21 | -4 | 51* | -1 | 14 | 6
COc1cc(OC)cc(-c2c(-c3cccs3)c3cc(-c4ccn[nH]4)ccc3n2C)c1 | 37* | 10 | -1 | / | 32
CCOC(=O)c1cc(C)n(CC2CCC(C(=O)Nc3cccc(C)c3)CC2)c1C (centres undefined) | 1 | 0 | 2 | 9 | /
COc1cc(-c2nc(C(N)=O)c3c(n2)n(-c2cccc(C)c2)c(=O)n3C)cc(OC)c1OC | -1 | 1 | 0 | 14 | /
Cc1ccc(-n2nc(CO)c(C(=O)NCCCCc3ccccc3)n2)cc1 | -7 | 13 | 3 | -2 | /
CCOC(=O)N1CCN(Cc2nc3cc(NC(=O)c4ccccc4Cl)ccc3n2C(C)C)CC1 | -33 | 1 | -1 | -19 | /
Cc1cn2c(=O)cc(COc3ccc(NC(=O)c4cccc(F)c4)cc3)nc2s1 | -10 | 1 | -6 | -41* | /
O=C(NC1CC2CCC(C1)N2Cc1ccccc1)c1cccc(F)c1 (centres undefined) | -4 | 3 | -8 | -50* | -117*
Cc1ccc(NC(=O)c2cc(N3CCOCC3)nc3ccccc23)cc1 | 3 | 2 | 6 | -3 | 18
COCCNC(=O)C1(C)CCCN(CCOc2ccc(Cl)cc2)C1 (centres undefined) | -6 | / | / | / | -55*
COC(=O)c1sc(N/N=C/c2ccc(C(C)C)cc2)nc1C | 11 | 3 | / | -37* | 16
O=C(NC1=NCCS1)c1cccc(S(=O)(=O)N2CCCCC2)c1 | / | -1 | -2 | -34* | /
N#Cc1nc(COc2ccccc2F)oc1NCCc1ccccc1 | -4 | -2 | -9 | -1 | -21
CC1=C/C(=C(/c2cc(C)c(O)c(Br)c2)c2ccccc2S(=O)(=O)O)C=C(Br)C1=O | -17 | 4 | -9 | -4 | -60*

Assay outcomes: PubChem BioAssay, National Center for Advancing Translational Sciences (NCATS)
